# Source: PubChem BioAssay
# Rows were chosen to be rich in hits. Some 19% of all compounds tested hit in one or more screens of this group.
# HT1080 IDH1KD tx – toxicity to HT-1080 IDH1 knockdown cells (counter line); HT-1080 IDH1 knockdown viability, ATP luminescence, 48 h; Potency, µM (titrated, usually from 46.1 µM), for the others: at the top dose activity, negative = toxicity, hits mostly cytotoxic; 360,000 tested, 2% active;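 further: potency means the concentration at half of the fitted maximal effect; 0% = DMSO wells and -100% = cell-free medium wells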
#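 Cytotoxicity counter-line: IDH1KD HT-1080, 48 h, CellTiter-Glo. Curves classed by r2, magnitude and activity.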
# HT1080NT lethal – kills 2HG-producing HT-1080-NT fibrosarcoma cells. HT-1080-NT fibrosarcoma viability, CellTiter-Glo ATP luminescence, 48 h. Potency, µM (series often up to 46.1 µM), inactives show at the highest dose activity, negative = less viability, actives largely listed as cytotoxic. 360,000 tested, 1.6% active. AID 686970;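 further: NT is the 2HG producing partner of a matched IDH1 knockdown line; potency means the concentration at half of the fitted maximal effect; 0% = DMSO-treated cells and -100% = media-only wells without cells; nearly all actives have a fitted effect of over 55% in size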
#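 Read-out is CellTiter-Glo luminescence after 10 minutes at room temperature, following 48 hours' compound treatment of HT-1080-NT cells (750 cells/well, RPMI, 5% FBS, 37 degrees C).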
# TDP1 cell CPT – growth inhibition of DT40 Tdp1-/-;hTDP1 cells with camptothecin (screen for TDP1 inhibitors). chicken DT40 Tdp1-/-;hTDP1 cells + 20 nM CPT, ATP luminescence, 48 h. Potency, µM (doses to about 46.2 µM), for inactives: at the top dose activity change, negative = growth inhibition, most hits filed as inhibitors. 420,000 tested, 12% active. AID 686979; further: potency means the concentration at half of the fitted maximal effect; nearly all actives have a fitted effect of over 55% in size
#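 Cell growth measured by CellTiter-Glo luminescence after a minimum 48 h, 37 C compound exposure with 20 nM CPT in Tdp1-knockout DT40 cells stably expressing hTDP1, seeded 400/well; qHTS titration format.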
# TDP1 cell noCPT – qHTS for Inhibitors of human tyrosyl-DNA phosphodiesterase 1 (TDP1): qHTS in cells in absence of CPT; 420,000 tested, 15% active; DT40 Tdp1-/- hTDP1 cells, no CPT, ATP luminescence, 48 h; AID 686978, 2013; Potency, µM (highest dose often 46.2 µM), for inactives: top-dose activity change, negative = growth inhibition, actives largely listed as inhibitors; further: potency means the concentration at half of the fitted maximal effect; nearly all actives have a fitted effect of over 55% in size
#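 Readout: luminescence from CellTiter-Glo after 30 min in the dark at RT. Cells: DT40 Tdp1-/- with stable hTDP1, 400/well. Exposure: compounds alone, ≥48 hr, 37 °C.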
# IL1B secr inh – blocks inflammasome-driven IL-1 beta release; THP-1 LPS/ATP IL-1B secretion, AlphaLISA, 16 h; active compounds read low; activity change, % at 57.5 µM; 360,000 tested, 4.7% active; in the data active means activity change below about -50%; inconclusive means mostly about -30% to -49%
#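 THP-1 cells pretreated 1 hr with compounds (up to 57.5 uM final), then stimulated with LPS (250 ng/mL final) plus ATP (1.25 mM final); secreted IL-1B measured by AlphaLISA after 16 hr, decreased signal indicating inhibition.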
# * marks the source's active call; other numbers are inactive results; ? = inconclusive; · = no result shown. Unless noted, the call rests on the fitted dose curve; in most records, active means well fitted curve in the direction sought with a large enough effect; inconclusive means small, poorly fitted or top-dose-only effect, or another doubt; inactive means no such curve, though single readings can be large; an effect the other way counts as inactive or inconclusive. Unless noted, on the % scale 0 is the no-effect control and ±100 the full control effect.
SMILES,HT1080 IDH1KD tx,HT1080NT lethal,TDP1 cell CPT,TDP1 cell noCPT,IL1B secr inh
Cc1ccc(Nc2nc(C(=O)N3CCC(C(=O)NCc4ccccc4)CC3)cs2)cc1,-20%,-30%,-25%,?,?
O=S1(=O)N=C(N/N=C/c2ccccn2)c2ccccc21,?,-21%,?,?,108
COc1cc(C)c(Br)cc1S(=O)(=O)NCc1ccncc1,?,0%,10µM*,9.2µM*,22
O=C(NCCCN1CCOCC1)c1ccc2c(c1)N(Cc1cccc(Cl)c1)C(=O)c1ccccc1S2,·,·,?,23µM*,·
Cc1ccc(-c2noc(CCC(=O)NCCN3CCc4ccccc4C3)n2)cc1,-15%,-21%,?,?,-15
COc1ccc(CCn2c(N)c(C(=O)NCc3ccco3)c3nc4ccccc4nc32)cc1,?,?,12µM*,13µM*,-86*
CNc1nc(N)nc(OC(C(F)(F)F)C(F)(F)F)n1,-1%,-14%,-2%,-2%,-8
Cc1ccc(S(=O)(=O)N2C3CCCCC3O[C@H]2CC(=O)c2cccs2)cc1 (stereo partly specified),?,-25%,?,?,-4
COc1cc(/C=N/N2CCOCC2)ccc1OCc1ccc(Cl)cc1,-2%,1%,-2%,?,-11
COc1cccc(OCc2cc(C(=O)NC3CCOCC3)no2)c1,2%,-5%,-7%,16%,-3
CN(Cc1cnccn1)Cc1cn(Cc2ccccc2)nc1-c1ccc2c(c1)OCO2,8%,4%,10%,-2%,30
C[C@@H]1CN([C@@H](C)CO)C(=O)CCCn2nncc2CO[C@@H]1CN(C)S(=O)(=O)c1cccc(F)c1,-17%,-7%,-9%,-24%,7
Cc1ccccc1Nc1cc(C(=O)NCC2CCCO2)c2ccccc2n1 (stereo unspecified),-1%,2%,18µM*,?,17
COc1ccc(S(=O)(=O)N2CCC(C(=O)N3CCN(c4ccccc4OC)CC3)CC2)cc1,1%,0%,?,?,-12
NC(=O)CSc1nnc(-c2cccc(S(=O)(=O)N3CCCCC3)c2)o1,5%,0%,2%,?,-9
O=c1ccc2cc(S(=O)(=O)N3CCN(c4cc(Cl)ccc4Cl)CC3)ccc2o1,-17%,5%,-15%,?,-13
Cc1ccc(-c2csc(-c3cc4c([nH]c3=O)CC(c3ccccc3)CC4=O)n2)cc1 (stereo unspecified),·,·,1.5µM*,1.3µM*,·
CCOc1ccccc1N1CCN(C(=O)NCc2ccc(Cl)cc2)CC1,0%,-17%,-26%,?,-63*
COc1ccc(S(=O)(=O)N(CC(=O)NCc2ccccn2)c2ccc(Cl)cc2)cc1,-1%,-27%,?,?,-54*
Cc1ccc(NC(=O)c2oc3ccc(S(=O)(=O)N4CCOCC4)cc3c2C)cc1C,-26%,-29%,?,-18%,20
COc1ccc2nc(N(Cc3cccnc3)C(=O)c3ccc(Cl)cc3)sc2c1,·,·,-1%,-21%,·
Cc1ccc(NC(=O)c2sc3nc(-c4ccc(F)cc4)ccc3c2N)cc1F,·,·,12µM*,21µM*,·
CCCCCCN1C[C@@H](n2cc(C3CC3)nn2)[C@H](O)C[C@@H]1c1ccc(OC)cc1,-6%,-11%,18µM*,15µM*,?
CC1CCCN(c2nc3c(c(=O)[nH]c(=O)n3C)n2CCSc2nc3ccccc3o2)C1 (stereo unspecified),0%,0%,-7%,-18%,12
O=C(CCN1C(=O)/C(=C\C=C\c2ccccc2)SC1=S)Nc1ccc(C(=O)O)cc1,-11%,0%,-3%,4%,-55*
CCC(=O)N1CCc2cc(Br)cc(S(=O)(=O)N3CCCC(C(=O)Nc4ccc(C(C)C)cc4)C3)c21 (stereo unspecified),·,·,-26%,?,·
O=C(CSc1nc2ccccc2s1)N1CCN(C(=O)c2ccco2)CC1,-5%,-16%,-28%,?,-3
Cc1oc(-c2cccc(Cl)c2)nc1CN1CCCC(C(=O)N2CCN(c3ccc(F)cc3)CC2)C1 (stereo unspecified),·,·,7.3µM*,9.2µM*,·
